Bioassay records from PubChem BioAssay.
MCF10A rerep: inducers of DNA re-replication in MCF 10A breast cells. MCF 10A DNA re-replication, Hoechst nuclear intensity, 48 h. Potency, µM (doses to about 46.1 µM), actives largely listed as activators. 350,000 tested, 2.9% active. AID 624296; also: nearly all actives have a fitted effect of over 50% in size
HT1080-NT tox: kills 2HG-producing HT-1080-NT fibrosarcoma cells. HT-1080-NT fibrosarcoma viability, CellTiter-Glo ATP luminescence, 48 h. Potency, µM (titrated, usually from 46.1 µM), most hits filed as cytotoxic. 360,000 tested, 1.6% active. AID 686970;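 also: NT is the 2HG producing partner of a matched IDH1 knockdown line; nearly all actives have a fitted effect of over 55% in size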
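Viability by CellTiter-Glo luminescence after 48 h compound exposure at 37C of HT-1080-NT cells (750/well, RPMI, 5% FBS). % activity scaled between DMSO wells and medium-only wells, then curve-fitted and categorized by curve class.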
SW480 rereplic: induces DNA re-replication in SW480 colon adenocarcinoma cells. SW480 DNA re-replication, Hoechst DNA content imaging, 48 h. Potency, µM (doses to about 46.1 µM), actives largely listed as activators. 340,000 tested, 1.8% active. AID 624297; also: nearly all actives have a fitted effect of over 55% in size
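Treated cells incubate 48 hr (37 C, 5% CO2), are stained 40 min with Hoechst, and nuclear fluorescence is enumerated; a rise in nuclei with high DNA signal marks re-replication.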
KB-V1 cytotox: kills drug-selected multidrug resistant KB-V1 cells. KB-V1 MDR cells viability, CellTiter-Glo, 72 h. Potency, µM (top dose mostly 46.1 µM), actives largely listed as cytotoxic. 400,000 tested, 3.4% active. AID 1347076; also: nearly all actives have a fitted effect of over 60% in size
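Luminescent ATP read-out (CellTiter-Glo, 10 min) measures survival of drug-selected KB-V1 MDR cells after 72 h, 37 degrees C compound exposure. Medium: phenol-red-free DMEM, 10% FBS. Values from fitted concentration-response curves.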
KB-3-1 tox: KB-3-1 parental cell cytotoxicity | Potency, µM (highest dose often 46.1 µM), usual class: cytotoxic | KB-3-1 viability, CellTiter-Glo ATP luminescence, 72 h | 400,000 tested, 1.4% active; also: nearly all actives have a fitted effect of over 60% in size
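KB-3-1 parental drug-naive adenocarcinoma cells in DMEM/10% FBS, incubated 72 h at 37 C with pin-transferred compounds across a concentration series. Viability by CellTiter-Glo luminescence; concentration-response curves fitted after normalization.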
HT1080 IDH1KD tx: HT-1080 IDH1 knockdown cell toxicity (counter line); Potency, µM (titrated, usually from 46.1 µM), usual class: cytotoxic; HT-1080 IDH1 knockdown viability, ATP luminescence, 48 h; 360,000 tested, 2% active
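Using the IDH1-knockdown HT-1080 line run in the same batch and compound series as the NT line, viability after 48 h at 37 °C was determined by CellTiter-Glo luminescence and expressed as % activity.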
Of the large screens only hits and unclear results are named; the others gave an inactive call; ! = not confirmed by another sample. Shown are actives, neighbours in structure and some others; about 8% of the full set was active somewhere. Calls follow the shape of the dose curve; as a rule, active = well fitted curve in the direction sought with a large enough effect; inconclusive = small, poorly fitted or top-dose-only effect, or another doubt; inactive = no such curve, though single readings can be large; an effect the other way counts as inactive or inconclusive.

Cc1ccc2nc(N3CCN(C(=O)CCCC(=O)O)CC3)nc(-c3ccccc3)c2c1	MCF10A rerep inconclusive
CC(=O)Nc1nc2ccc(S(=O)(=O)N3CCCC3)cc2s1	none
O=S1(=O)CC(O)C(NCc2cccnc2)C1 (stereo not drawn)	MCF10A rerep 5.2µM, SW480 rereplic 2.1µM
Cc1ccc(S(=O)(=O)N2CCCC(C)C2)cc1 (stereo not drawn)	none
Cn1c(NCC(O)c2ccccc2)nc2c1c(=O)n(Cc1ccc(Cl)c(Cl)c1)c(=O)n2C (stereo not drawn)	MCF10A rerep inconclusive, HT1080-NT tox 20.6µM, SW480 rereplic inconclusive, KB-3-1 tox inconclusive, HT1080 IDH1KD tx 18.4µM
Cc1sc2nc(-c3cccnc3)[nH]c(=O)c2c1-c1ccccc1	none
CC(=O)Nc1cccc(-c2ccnc3c2CC(C(=O)NCc2cccc(Cl)c2)O3)c1 (stereo not drawn)	HT1080-NT tox inconclusive, KB-3-1 tox inconclusive, HT1080 IDH1KD tx inconclusive (no result: MCF10A rerep, SW480 rereplic)
CCN=C1S/C(=C\c2cn(C(C)=O)nc2-c2ccccc2)C(=O)N1CC	MCF10A rerep inconclusive, KB-V1 cytotox 18.4µM
O=C(c1ccc(CN2CCc3ccccc3C2)cc1)N1CCN(c2ccc(F)cc2)CC1	MCF10A rerep 7.3µM, KB-V1 cytotox inconclusive, KB-3-1 tox inconclusive
CC1CCN(C(=O)CSc2ccc(-c3ccc(F)cc3)nn2)CC1	KB-V1 cytotox 16µM, KB-3-1 tox inconclusive
Cc1cc(C)cc(C(=O)NN2CCN(C)CC2)c1	MCF10A rerep inconclusive
CCCS(=O)(=O)NC(=O)C1(C)CCCN(C(=O)c2ccc(OC)cc2OC)C1 (stereo not drawn)	HT1080-NT tox inconclusive (no result: MCF10A rerep, SW480 rereplic)
CCOc1cc(CNc2ccc(O)cc2)ccc1OCc1ccc(Cl)cc1Cl	MCF10A rerep inconclusive, SW480 rereplic inconclusive, KB-V1 cytotox inconclusive
O=C(Cc1ccc(Cl)cc1)Nc1ccccc1N1CCN(C(=O)c2ccccc2)CC1	MCF10A rerep 18.4µM, SW480 rereplic inconclusive, KB-V1 cytotox inconclusive
CC1=NN(C(N)=S)C(=O)C1N=Nc1cccc(Cl)c1 (stereo not drawn)	none
CCOC(=O)CNC(=O)C1(/C=C/c2ccccc2)CC(=O)N1c1ccc(OC)cc1 (stereo not drawn)	none
Cc1nn(-c2ccccc2)c(Cl)c1/C=N/NC(=O)c1ccco1	KB-3-1 tox inconclusive
COc1ccc(C(NC(=O)C2CCN(CCOc3ccc(Cl)cc3)CC2)c2cccs2)cc1 (stereo not drawn)	HT1080-NT tox 21µM, HT1080 IDH1KD tx inconclusive (no result: MCF10A rerep, SW480 rereplic)
COc1ccc(C)cc1N/C(N)=N/c1nc(C)cc(C)n1	KB-V1 cytotox inconclusive
O=C(NC(c1ccc(-c2ccccc2)cc1)c1cnccn1)C1CCN(CCOc2ccc(F)cc2)CC1 (stereo not drawn)	HT1080-NT tox inconclusive, KB-3-1 tox inconclusive, HT1080 IDH1KD tx 16.4µM (no result: MCF10A rerep, SW480 rereplic)
O=C(N/N=C/c1cc(Cl)cc([N+](=O)[O-])c1O)NC12CC3CC(CC(C3)C1)C2	MCF10A rerep 18µM, KB-V1 cytotox inconclusive, KB-3-1 tox inconclusive
C=CCc1cccc(CNc2nc3ccccc3n2C(C)C)c1O	MCF10A rerep inconclusive, HT1080-NT tox inconclusive, KB-V1 cytotox inconclusive, HT1080 IDH1KD tx 11µM
CCCCn1c(NC(=O)c2ccco2)c(S(=O)(=O)c2ccc(C)cc2)c2nc3ccccc3nc21	MCF10A rerep 8.2µM, HT1080-NT tox inconclusive, SW480 rereplic inconclusive, KB-V1 cytotox inconclusive
O=S(=O)(Nc1ccc(Br)cc1)c1cccc(NS(=O)(=O)c2cccs2)c1	MCF10A rerep 7.3µM
Nc1nc(NCCc2ccccc2)nc(NCc2ccccc2)c1[N+](=O)[O-]	KB-3-1 tox inconclusive
CC1(C)CC(N2CCCC2)=CC(=[N+]2CCCCCC2)C1	HT1080-NT tox inconclusive, KB-3-1 tox inconclusive, HT1080 IDH1KD tx 11.6µM
COc1ccc(N(CC(=O)NCc2ccc(F)cc2)S(=O)(=O)c2c(C)noc2C)cc1	none
Cc1cccc(Cn2c(SCc3ccc(C(=O)NCc4ccccc4F)cc3)nc3cccnc32)c1	KB-V1 cytotox 15µM, KB-3-1 tox inconclusive (no result: MCF10A rerep, HT1080-NT tox, SW480 rereplic, HT1080 IDH1KD tx)
Cc1cccc(S(=O)(=O)Nc2ccc(-c3cn4ccccc4n3)cc2)c1	KB-V1 cytotox 23µM
Cc1ccc(Cl)cc1N1CCN(C(=O)c2ccc(CS(=O)Cc3ccc(Cl)cc3)o2)CC1 (stereo not drawn)	MCF10A rerep inconclusive, HT1080 IDH1KD tx inconclusive
O=C(NCc1ccccn1)c1ccc(=O)oc1	SW480 rereplic inconclusive
Cc1cccc(C2=NN(c3ccccc3)[C@H](CO)[C@H]2c2ccc(F)cc2)c1	MCF10A rerep inconclusive, HT1080-NT tox inconclusive, SW480 rereplic 5.2µM, HT1080 IDH1KD tx inconclusive
O=C(Nc1cccc(S(=O)(=O)NC2=NCCC2)c1)c1cc(-c2ccccn2)nc2ccccc12	HT1080-NT tox 23µM, HT1080 IDH1KD tx inconclusive
Cc1cc(C)c2c(C)nn(-c3ccccc3)c2n1	none
CCN(CC)C(=O)Cn1cc(SCC(=O)Nc2ccccc2F)c2ccccc21	none (no result: MCF10A rerep, HT1080-NT tox, SW480 rereplic, HT1080 IDH1KD tx)
Cc1cc(C)c2nc(NC(=O)c3ccc([N+](=O)[O-])o3)sc2c1	MCF10A rerep inconclusive
CCCCNC(=O)C(NC(=O)c1cccc(C(F)(F)F)c1)C(=O)c1ccccc1 (stereo not drawn)	none (no result: MCF10A rerep, SW480 rereplic)
O=C(COc1ccccc1Br)NCCc1nc2ccccc2[nH]1	KB-V1 cytotox 14.6µM!
COc1cccc(/C=N/NC(=O)c2ccc([N+](=O)[O-])cc2Cl)c1O	MCF10A rerep inconclusive, HT1080-NT tox inconclusive, SW480 rereplic inconclusive, KB-V1 cytotox 9.2µM, HT1080 IDH1KD tx inconclusive
COc1ccc(C(=O)NCC(c2cccs2)N2CCOCC2)cc1OC (stereo not drawn)	MCF10A rerep inconclusive, SW480 rereplic inconclusive
CCCCCCCCC(=O)N/N=C/c1cccc(Br)c1	MCF10A rerep 18.4µM
Cc1cccn2cc(COc3ccc(-c4ccccc4)cc3)nc12	MCF10A rerep 16.4µM, HT1080-NT tox inconclusive, KB-V1 cytotox inconclusive, HT1080 IDH1KD tx 18.4µM
COc1ccccc1NC(=O)C/C(N)=N/OCC(=O)Nc1cccc(Cl)c1	KB-V1 cytotox 18µM
CC1(C)SC2C(NC(=O)C(C(=O)O)c3ccccc3)C(=O)N2C1C(=O)O (stereo not drawn)	none (no result: HT1080-NT tox, KB-V1 cytotox, KB-3-1 tox, HT1080 IDH1KD tx)
O=C(O)c1cccc(-c2ccc(/C=C3/SC(=Nc4ccccc4)N(Cc4cccnc4)C3=O)o2)c1	none
Cc1ccc(-c2nnc(SCC(=O)N/N=C/c3c(C)nn(-c4ccccc4)c3C)n2-c2ccccc2)cc1	MCF10A rerep inconclusive, SW480 rereplic inconclusive, KB-V1 cytotox 15µM, KB-3-1 tox inconclusive
C/C(=N\NC(=O)C12CCC(C)(C(=O)O1)C2(C)C)c1ccccc1O (stereo not drawn)	MCF10A rerep inconclusive, HT1080-NT tox inconclusive, SW480 rereplic 3.7µM, KB-V1 cytotox inconclusive, KB-3-1 tox inconclusive, HT1080 IDH1KD tx inconclusive
